Inconclusive results are not listed. The source made the active and inactive calls. How the source made its calls, unless noted: active means hit-call score of the fitted dose curve at least 0.9, where 1 is the maximum; inactive means score below 0.9.

Read-out in experiment [1]: Transforming Growth Factor (TGFB1), TGFB1 (gene 7040)
The experiment in a line: LTEA_HepaRG_TGFB1: Life Technologies and Expression Analysis (LTEA) Assay for Transforming Growth Factor (TGFB1) Transporter using HepaRG (AID 2283533). The settings on record: mRNA level, 48 h; actives raise or lower the signal. In outline:
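Eight-point concentration-response (max 100 uM, half-log) in HepaRG under serum-free induction conditions, 48 h. TGFB1 mRNA by qRT-PCR, housekeeping-normalized.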

Read-out in experiment [2]: TIMP1, TIMP1 (gene 7076)
The experiment in a line: LTEA_HepaRG_TIMP1: Life Technologies and Expression Analysis (LTEA) Assay for TIMP1 using HepaRG (AID 2283534). To be noted: mRNA level, 48 h; actives raise or lower the signal. In outline: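 TIMP1 induction or repression in HepaRG cells after 48 h chemical exposure (eight concentrations, highest 100 uM), assessed by normalized qRT-PCR with bidirectional fitting to DMSO controls.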

Read-out in experiment [3]: Tumor necrosis factor receptor 1 (TNFRSF1A), TNFRSF1A (gene 7132)
The experiment in a line: LTEA_HepaRG_TNFRSF1A: Life Technologies and Expression Analysis (LTEA) Assay for Tumor necrosis factor receptor 1 (TNFRSF1A) using HepaRG (AID 2283535). The settings on record: mRNA level, 48 h; actives raise or lower the signal. In outline:
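Assay uses 48 h chemical treatment of differentiated HepaRG monolayers, tested in duplicate at eight concentrations from 100 uM downward in 0.5% DMSO. mRNA is normalized to ACTB, GAPDH and POLR2A, with induction or suppression fitted relative to vehicle.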

Read-out in experiment [4]: Thyroid Hormone Responsive (THRSP), THRSP (gene 7069)
In words: LTEA_HepaRG_THRSP: Life Technologies and Expression Analysis (LTEA) Assay for Thyroid Hormone Responsive (THRSP) using HepaRG (AID 2283536). The settings on record: mRNA level, 48 h; actives raise or lower the signal. In outline:
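Differentiated HepaRG cells treated 48 h in serum-free induction medium with 8 half-log concentrations up to 100 uM (0.5% DMSO), duplicates. THRSP mRNA by TaqMan qRT-PCR normalised to ACTB, GAPDH, POLR2A; bidirectional fit versus DMSO.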

Read-out in experiment [5]: Cellular tumor antigen p53 (Homo sapiens) (UniProt P04637)
The experiment in a line: LTEA_HepaRG_TP53: Life Technologies and Expression Analysis (LTEA) Assay for Tumor Protein P53 (TP53) using HepaRG (AID 2283537). To be noted: mRNA level, 48 h; actives raise or lower the signal. In outline: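 Differentiated HepaRG cells in serum-free induction medium exposed 48 h in duplicate to 8 half-log concentrations, top 100 uM, 0.5% DMSO. TP53 mRNA by TaqMan qRT-PCR (Fluidigm), normalized to ACTB, GAPDH, POLR2A; fitted bidirectionally versus DMSO.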

Read-out in experiment [6]: UDP glucuronosyltransferase (UGT1A1), UGT1A1 (gene 54658)
In words: LTEA_HepaRG_UGT1A1: Life Technologies and Expression Analysis (LTEA) Assay for UDP glucuronosyltransferase (UGT1A1) using HepaRG (AID 2283538). To be noted: mRNA level, 48 h; actives raise or lower the signal. In short, it runs like this: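 HepaRG cells, 0.5% DMSO vehicle, 48 h exposure in serum-free induction medium to 8-point half-log series topping at 100 uM, in duplicate. UGT1A1 mRNA by Fluidigm qRT-PCR, normalized to ACTB/GAPDH/POLR2A; bidirectional fit versus DMSO.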

Read-out in experiment [7]: UDP glucuronosyltransferase (UGT1A6), UGT1A6 (gene 54578)
The experiment in a line: LTEA_HepaRG_UGT1A6: Life Technologies and Expression Analysis (LTEA) Assay for UDP glucuronosyltransferase (UGT1A6) using HepaRG (AID 2283539). To be noted: mRNA level, 48 h; actives raise or lower the signal. In outline: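 Measures mRNA change in HepaRG hepatic cells exposed 48 h to chemicals (eight-point, maximum 100 uM, 0.5% DMSO vehicle) in serum-free induction medium. Expression normalized to endogenous controls; DMSO served as negative control and baseline.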

Read-out in experiment [8]: X-box binding protein 1 (XBP1), XBP1 (gene 7494)
In words: LTEA_HepaRG_XBP1: Life Technologies and Expression Analysis (LTEA) Assay for X-box binding protein 1 (XBP1) using HepaRG (AID 2283540). The settings on record: mRNA level, 48 h; actives raise or lower the signal. In outline:
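Eight concentrations (half-log, highest 100 uM, 0.5% DMSO) tested in duplicate on HepaRG cells over 48 h in serum-free induction medium; qRT-PCR of XBP1 normalised to ACTB, GAPDH, POLR2A.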

Experiment [9] can be described thus: LTEA_HepaRG_LDH_cytotoxicity: Cytotoxicity Assessment in the Life Technologies and Expression Analysis (LTEA) Assay (AID 2283563; active means hit-call score of the fitted dose curve at least 0.9, where 1 is the maximum;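 on AC50: LDH activity released into spent culture medium as a marker of cell death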). In short, it runs like this:
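Spent-medium LDH after 48 h chemical exposure of HepaRG cells in serum-free induction medium; eight concentrations, half-log dilutions from 100 uM, duplicate wells, fitted upward relative to 0.5% DMSO.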

Experiment [10] in a line: ATG_XTT_Cytotoxicity: Cytotoxicity Assessment in the Attagene TRANS-FACTORIAL HepG2 Assay (AID 2283584; active means hit-call score of the fitted dose curve at least 0.9, where 1 is the maximum). In outline:
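24 h chemical exposure of reporter-transfected HepG2; XTT signal loss vs DMSO indicates cytotoxicity.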

Cellular tumor antigen p53 (Homo sapiens), sequence (P04637 whole entry, looked up): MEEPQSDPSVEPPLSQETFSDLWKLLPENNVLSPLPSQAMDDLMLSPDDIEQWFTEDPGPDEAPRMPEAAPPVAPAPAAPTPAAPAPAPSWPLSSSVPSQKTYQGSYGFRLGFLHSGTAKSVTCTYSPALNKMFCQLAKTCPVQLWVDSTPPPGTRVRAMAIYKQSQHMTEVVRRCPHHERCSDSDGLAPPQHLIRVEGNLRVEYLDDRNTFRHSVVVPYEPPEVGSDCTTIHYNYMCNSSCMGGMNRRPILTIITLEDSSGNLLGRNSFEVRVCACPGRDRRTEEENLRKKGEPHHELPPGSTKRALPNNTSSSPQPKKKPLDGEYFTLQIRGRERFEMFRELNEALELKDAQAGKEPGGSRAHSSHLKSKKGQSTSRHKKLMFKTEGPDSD

As for `[As]#[In]`, the compound was classed as inactive in [1], in experiment [2], in [3], in experiment [4], in experiment [5] and in [6]. Besides, the compound was called inactive in experiment [7], in [8] and in [9].
With `[O-][Cl+]O`, the compound was classed as inactive in experiment [1], in experiment [2], in experiment [3], in [4], in experiment [5] and in [6]. Besides, the compound was called inactive in experiment [7], in experiment [8], in experiment [9] and in experiment [10].
For `c1ccc2c(c1)-c1cccc3cccc-2c13`, the result in experiment [1], in [2], in experiment [3], in experiment [4], in experiment [5] and in [7] was inactive. The call in experiment [8] and in experiment [10] was inactive. Further, in experiment [6], the half-maximal activity concentration (AC50) (commonly the concentration giving half of the maximal activity seen) is 16.1 µM (active).
Consider `CCCCCCCCOC(=O)c1ccc(C(=O)OCCCCCCCC)c(C(=O)OCCCCCCCC)c1`, for which the compound was called inactive in [1], in experiment [2], in experiment [3], in experiment [4], in experiment [5] and in experiment [6]. The call in [7], in [8], in [9] and in experiment [10] was inactive.
As for `O=C(O)C1C2CCC(O2)C1C(=O)O` (centres undefined), the AC50 in experiment [1] is 35.1 µM (active); in experiment [4], 34.7 µM (active); in experiment [6] it was 50 µM (active); in experiment [9] it was 75.1 µM (active). Besides, the call in experiment [2], in experiment [3], in experiment [5], in experiment [7], in experiment [8] and in experiment [10] was inactive.
Take `CC(C)(OOC(C)(C)c1ccccc1)c1ccccc1`: the result in experiment [1], in experiment [2], in experiment [3], in experiment [4], in experiment [5] and in experiment [7] was inactive. The call in experiment [8], in experiment [9] and in experiment [10] was inactive. The AC50 in experiment [6] was 24.4 µM (active).
For `Cc1ccc(N=C=O)cc1N=C=O`, the result in experiment [1], in experiment [2], in experiment [3], in experiment [5], in [6] and in [7] was inactive. Also, in experiment [8], the outcome was inactive. The concentration at half-maximal activity (AC50) in experiment [4] was 19.3 µM (active); in [9], 33.1 µM (active).
As for `Cc1ccc([N+](=O)[O-])cc1`, the compound was called inactive in [1], in experiment [2], in experiment [3], in [4], in experiment [5] and in experiment [7]. Further, the compound was classed as inactive in [8], in [9] and in [10]. For the same compound, the AC50 in [6] was 8.26 µM (active).
Consider `COC(=O)Nc1nc2ccccc2[nH]1`, for which the result in experiment [1], in experiment [3], in experiment [4], in [5], in experiment [7] and in experiment [8] was inactive. Moreover, the compound was classed as inactive in experiment [9] and in experiment [10]. In [6], the concentration at half-maximal activity (AC50) was 31.4 µM (active).
Take `CCCCOC(=O)c1ccccc1C(=O)OCc1ccccc1`: the call in experiment [1], in experiment [2], in experiment [3], in experiment [4], in experiment [5] and in experiment [7] was inactive. The call in experiment [8], in experiment [9] and in experiment [10] was inactive.
As to `Cc1cc(N=Nc2ccccc2C)ccc1N`, the AC50 was 2.72 µM (active) in experiment [1]; 1.41 µM (active) in experiment [4]; 1.97 µM (active) in [5]; 85.9 µM (active) in experiment [6]; 12.2 µM (active) in experiment [7]; 4 µM (active) in [8]. Also, the AC50 in experiment [9] was 5.21 µM (active). The compound was classed as inactive in [3] and in experiment [10].
For the compound `O=C(N[C@H](c1ccccc1)[C@@H]1CN2CCC1CC2)c1c(Cl)ccc(C(F)(F)F)c1Cl`, the AC50 in experiment [1] was 46.2 µM (active); in experiment [3], 73.9 µM (active); in experiment [6] it was 63.8 µM (active); in experiment [7], 68.2 µM (active); in experiment [8] it was 73.9 µM (active); in experiment [9], 51.9 µM (active). Moreover, the compound was called inactive in experiment [4] and in [5].
As for `OCCOCCO`, the result in [1], in experiment [2], in [3], in [4], in [6] and in [7] was inactive. For the same compound, the compound was called inactive in experiment [8], in [9] and in [10].
With `CCCCCCCCn1sccc1=O`, the compound was classed as inactive in experiment [1], in experiment [2], in experiment [3], in [5], in [8] and in [10]. Also, the AC50 is 87.3 µM (active) in experiment [4], 81.3 µM (active) in experiment [7] and 79.7 µM (active) in [9].
In the case of `N#CC(Br)(Br)C(N)=O`, the result in experiment [1], in experiment [3], in experiment [4], in experiment [5], in experiment [6] and in experiment [7] was inactive. Further, the compound was called inactive in [8], in experiment [9] and in experiment [10].
For `C=CCc1ccc2c(c1)OCO2`, the outcome in experiment [1], in experiment [3], in [4], in experiment [5], in [6] and in [7] was inactive. For the same compound, the outcome in [8] and in experiment [9] was inactive.
In the case of `CCCCCOC(=O)c1ccccc1C(=O)OCCCCC`, the outcome in experiment [1], in experiment [2], in [3], in experiment [4], in experiment [5] and in [7] was inactive. Also, the result in experiment [8], in experiment [9] and in experiment [10] was inactive.
On to `COc1cc(C=O)cc2c1[C@H](COC(N)=O)[C@]1(OC(C)=O)ON2C[C@H]2[C@@H]1N2C(C)=O`, for which the AC50 in experiment [1] was 3.38 µM (active); in experiment [2], 2.63 µM (active); in experiment [9], 1.54 µM (active). Further, the outcome in experiment [3], in experiment [4], in [5], in experiment [7], in experiment [8] and in [10] was inactive.
Take `ClC1=C(Cl)[C@]2(Cl)[C@H]3[C@H]([C@@H]4C=C[C@H]3C4)[C@@]1(Cl)C2(Cl)Cl`: the outcome in [1], in [2], in [3], in [5], in experiment [7] and in experiment [8] was inactive. Also, the compound was called inactive in [9] and in experiment [10]. For the same compound, the AC50 in [4] is 30.8 µM (active).

The record behind these values is PubChem BioAssay (EPA / NIEHS).
